Results: a collection of fitness landscapes (doi:10.1126/science.1257360)
In all, about 140,000 sequences were measured (“enrichment ratio after two sorts for PhoP signalling”: median about 0, highest 2% from about 11 on). What follows is part of a selection rich in the highest values, with near analogues and random picks from the rest.

B1: PhoQ; a variant is named by its letters at X, in order, P23837 (parent)
chain: MKKLLRLFFPLSLRVRFLLATAAVVLVLSLAYGMVALIGYSVSFDKTTFRLLRGESNLFYTLAKWENNKLHVELPENIDKQSPTMTLIYDENGQLLWAQRDVPWLMKMIQPDWLKSNGFHEIEADVNDTSLLLSGDHSIQQQLQEVREDDDDAEMTHSVAVNVYPATSRMPKLTIVVVDTIPVELKSSYMVWSWFIYVLSANLLLVIPLLWVAAWWSLRPIEALAKEVRELEEHNRELLNPATTRELTSLVRNLNRLLKSERERYDKYRTTLTDLTHSLKTPLXXLQXXLRSLRSEKMSVSDAEPVMLEQISRISQQIGYYLHRASMRGGTLLSRELHPVAPLLDNLTSALNKVYQRKGVNISLDISPEISFVGEQNDFVEVMGNVLDNACKYCLEFVEISARQTDEHLYIVVEDDGPGIPLSKREVIFDRGQRVDTLRPGQGVGLAVAREITEQYEGKIVAGESMLGGARMEVIFGRQHSAPKDE

Variants of: B1
Assay: enrichment ratio after two sorts for PhoP signalling (ratio (wild type AVST 3.29)); higher = more functional
Settings: with PhoP (E. coli)
With AQAS the enrichment ratio was 18.6. With WQAS the enrichment ratio was no more than 0.25. AKAS was tested, and the enrichment ratio was 9.64. For AQAN, the enrichment ratio was 18.7. AKAN was tested, and the enrichment ratio was no more than 0.25. In the case of YTAN, the enrichment ratio is reported as no more than 0.25. Variant AYFR has an enrichment ratio of no more than 0.25. WMYW showed an enrichment ratio of no more than 0.25. IMAW showed an enrichment ratio of no more than 0.25. RNGP was tested, and the enrichment ratio was no more than 0.25. PWQL was tested, and the enrichment ratio was 0.791. For DNHF, the enrichment ratio was no more than 0.25. TNNI was tested, and the enrichment ratio was 3.41. MAGF gave an enrichment ratio of 14.5. Work on NAGF yielded an enrichment ratio of no more than 0.25. Variant MAGD has an enrichment ratio of no more than 0.25. KAGF showed an enrichment ratio of no more than 0.25. Work on MAGS yielded an enrichment ratio of 17.7. MAVK showed an enrichment ratio of no more than 0.25. AHRA gave an enrichment ratio of no more than 0.25. CFDS was tested, and the enrichment ratio was no more than 0.25. For MCPV, the enrichment ratio was no more than 0.25. Variant DLEL has an enrichment ratio of no more than 0.25. LYPG gave an enrichment ratio of no more than 0.25. With ASMH the enrichment ratio was 16.5. ASCH showed an enrichment ratio of 13.6. ASCF was tested, and the enrichment ratio was 9.91. Variant ASVH has an enrichment ratio of 8.62. With KSMH the enrichment ratio was no more than 0.25. With ASTH the enrichment ratio was 6.74. KDVM showed an enrichment ratio of no more than 0.25. DIWH showed an enrichment ratio of no more than 0.25. In the case of RDYH, the enrichment ratio is reported as no more than 0.25. KKLQ showed an enrichment ratio of no more than 0.25. Work on YHEH yielded an enrichment ratio of no more than 0.25. For RDFI, the enrichment ratio was no more than 0.25. In the case of MVFQ, the enrichment ratio is reported as 13.2. With LEYT the enrichment ratio was 11.9. Variant LNYT has an enrichment ratio of no more than 0.25. Variant QGFE has an enrichment ratio of no more than 0.25. With MVHP the enrichment ratio was 0.338. MVFE showed an enrichment ratio of no more than 0.25. STYT was tested, and the enrichment ratio was 0.437. For QRYT, the enrichment ratio was no more than 0.25. QGFQ gave an enrichment ratio of 13.4. Variant QEYT has an enrichment ratio of 20.9. For FFFQ, the enrichment ratio was no more than 0.25. With LTYT the enrichment ratio was no more than 0.25. In the case of PAIE, the enrichment ratio is reported as no more than 0.25. Variant FSRF has an enrichment ratio of no more than 0.25. With SYCE the enrichment ratio was 2.48. With VEGN the enrichment ratio was no more than 0.25. With RAVD the enrichment ratio was no more than 0.25. VDID gave an enrichment ratio of no more than 0.25. For QGYV, the enrichment ratio was 11.2. QGCI was tested, and the enrichment ratio was 19.5. For QGGG, the enrichment ratio was 17.7. Variant QGCK has an enrichment ratio of no more than 0.25. TPGG showed an enrichment ratio of no more than 0.25. Work on QGYK yielded an enrichment ratio of 0.706. For QGCS, the enrichment ratio was no more than 0.25. With FQWS the enrichment ratio was no more than 0.25. With FFWS the enrichment ratio was no more than 0.25. Work on QGWS yielded an enrichment ratio of 20.8. With QGYI the enrichment ratio was 17.5. Variant FFGG has an enrichment ratio of no more than 0.25. Work on NSEV yielded an enrichment ratio of no more than 0.25. GKAT showed an enrichment ratio of no more than 0.25. For WHGN, the enrichment ratio was no more than 0.25. NVPF showed an enrichment ratio of no more than 0.25. MAFQ was tested, and the enrichment ratio was 24.4. Work on STYI yielded an enrichment ratio of no more than 0.25. MEFQ showed an enrichment ratio of 3.08. QGWI was tested, and the enrichment ratio was 22.5. Work on QGDS yielded an enrichment ratio of no more than 0.25. In the case of QPWS, the enrichment ratio is reported as no more than 0.25. With QGRA the enrichment ratio was no more than 0.25. With QEWS the enrichment ratio was 13.4. In the case of MAFE, the enrichment ratio is reported as 8.88. Variant QEYI has an enrichment ratio of 13.9. QRWS was tested, and the enrichment ratio was no more than 0.25. QEFA gave an enrichment ratio of 0.476. In the case of RMEL, the enrichment ratio is reported as no more than 0.25. For DLMW, the enrichment ratio was no more than 0.25. Variant PLYK has an enrichment ratio of no more than 0.25. KDVS showed an enrichment ratio of no more than 0.25. With RYGQ the enrichment ratio was no more than 0.25. QQYQ showed an enrichment ratio of no more than 0.25. For NKEY, the enrichment ratio was no more than 0.25. In the case of TTLW, the enrichment ratio is reported as no more than 0.25. Variant VACH has an enrichment ratio of no more than 0.25. Variant ISIQ has an enrichment ratio of no more than 0.25. FCWE was tested, and the enrichment ratio was no more than 0.25. With QPGS the enrichment ratio was no more than 0.25. For QGWE, the enrichment ratio was 14.3. For QGGS, the enrichment ratio was 14.5. FFGS was tested, and the enrichment ratio was no more than 0.25. FFWE was tested, and the enrichment ratio was no more than 0.25. In the case of FTRQ, the enrichment ratio is reported as no more than 0.25. With DCTH the enrichment ratio was no more than 0.25. For VFMI, the enrichment ratio was no more than 0.25. Variant SHFN has an enrichment ratio of no more than 0.25. Variant FRIN has an enrichment ratio of no more than 0.25. TSNK gave an enrichment ratio of no more than 0.25. Variant TVTC has an enrichment ratio of 14.5. Work on KSSC yielded an enrichment ratio of no more than 0.25. KSTC showed an enrichment ratio of no more than 0.25. Variant KSSA has an enrichment ratio of no more than 0.25. In the case of FSSA, the enrichment ratio is reported as no more than 0.25. MMTC showed an enrichment ratio of no more than 0.25. Work on TSSC yielded an enrichment ratio of 12.8. SPTC was tested, and the enrichment ratio was no more than 0.25. TSSA gave an enrichment ratio of 11.3. For TSTC, the enrichment ratio was 17.2. Work on NSSC yielded an enrichment ratio of no more than 0.25. In the case of NVLH, the enrichment ratio is reported as no more than 0.25. With LSRG the enrichment ratio was no more than 0.25. Variant REYW has an enrichment ratio of no more than 0.25. PQTM showed an enrichment ratio of no more than 0.25. With SPEK the enrichment ratio was no more than 0.25. PVEK showed an enrichment ratio of no more than 0.25. Variant TVEK has an enrichment ratio of 13.3. In the case of PFML, the enrichment ratio is reported as no more than 0.25. Work on SGNG yielded an enrichment ratio of no more than 0.25. TKIS gave an enrichment ratio of 4.17. TKIV was tested, and the enrichment ratio was 11.9. AKIM showed an enrichment ratio of 4.82. For MKIM, the enrichment ratio was no more than 0.25. With TKQV the enrichment ratio was 4.75. Work on TKIM yielded an enrichment ratio of 15.1. Variant SEYW has an enrichment ratio of no more than 0.25. With QMAQ the enrichment ratio was no more than 0.25. Variant QWLW has an enrichment ratio of no more than 0.25. Variant LLLD has an enrichment ratio of no more than 0.25. With NKIV the enrichment ratio was no more than 0.25. TKLA was tested, and the enrichment ratio was 4.75. MKLS showed an enrichment ratio of no more than 0.25. AKLA was tested, and the enrichment ratio was 5.14. Variant TKLS has an enrichment ratio of 19.9. AKLS showed an enrichment ratio of 13.1. For AILS, the enrichment ratio was 9.63. In the case of QRQP, the enrichment ratio is reported as no more than 0.25. Work on INTT yielded an enrichment ratio of no more than 0.25. YYHN was tested, and the enrichment ratio was no more than 0.25. Work on NEQI yielded an enrichment ratio of no more than 0.25. Work on TEQP yielded an enrichment ratio of no more than 0.25. AQQM gave an enrichment ratio of no more than 0.25. Work on TEQA yielded an enrichment ratio of 13.7. In the case of TEQM, the enrichment ratio is reported as 17.8. TEHN was tested, and the enrichment ratio was 11.9. MEQI gave an enrichment ratio of no more than 0.25. With NEQM the enrichment ratio was no more than 0.25. TEQH gave an enrichment ratio of 3.62. MEHN showed an enrichment ratio of no more than 0.25. In the case of TEQI, the enrichment ratio is reported as 15.
